The campaign covered roughly 340,000 compounds. About 1,200 (0.35%) were called active. Rule as the data show it: active = inhibition above about 50% (passing the limit was not always enough); inconclusive = no clear call, values can overlap the other calls; inactive = below about 31%. Only a selection was taken, and actives are over-represented in it overall.
Assay: HIV Vif self-association inhibitors, primary screen, imaging, HEK293T, single point (AID 602346)
Conditions: HEK293T cells, Vif self-association by quenched fluorescence, 24 h, at 7.49 µM, stronger effect = higher value

inhibition, inactive:
CN1CCN(/N=C/c2ccc(-c3ccc([N+](=O)[O-])cc3)o2)CC1 -7.47%
CC(=O)Nc1ccc(CNc2nc(NCCN(C)C)nc3cc(-c4ccccc4)sc23)cc1 -16%
O=C(NCCN1CCOCC1)c1ccccc1N1C(=O)[C@@H]2Cc3c([nH]c4ccccc34)C(c3cccc(Cl)c3)N2C1=O (stereo partly drawn) 2.4%
O=C1[C@H]2[C@@H](c3ccc(C(F)(F)F)cc3)N[C@]3(CCCN(Cc4ccc(Cl)cc4)C3=O)[C@H]2C(=O)N1Cc1ccccc1 2.09%
COCOCCn1cc(CN2CCS(=O)(=O)N(Cc3ccc(-c4ccc(OC)cc4)cc3)C(CC(C)C)C2=O)nn1 (stereo not drawn) 1.43%
Cc1nccn1-c1ccc(NC(=O)[C@H]2O[C@@H](n3cnc4c(N)ncnc43)[C@H](O)[C@@H]2O)cc1 14.6%
CCCCC[C@@H]1C=C(C(=O)OCC)[C@H](c2ccccc2)N1S(=O)(=O)c1ccc(C)cc1 3.46%
O=C(CCCN1C(=O)C(c2ccccc2)Oc2cccnc21)Nc1ccccc1Br (stereo not drawn) 6.43%
CN(C)CCNC(=O)c1cccc(-c2cnc3c(NC=O)cc(-c4cccc(C(F)(F)F)c4)cn23)c1 5.61%
COc1ccc(-c2ccc(Nc3ccc(S(=O)(=O)N4CCCC4)cc3)nn2)cc1OC -7.98%
Cc1ccc(S(=O)(=O)N2C[C@H]3n4c(=O)ccc(=O)n4C[C@H](OC(=O)NC4CCCC4)[C@@]3(O)C2)cc1 -13.2%
COc1cc(Cn2c3ccc(NC(=O)CC(C)c4ccccc4)cc3c(=O)n2C)ccc1F (stereo not drawn) -4.26%
FC(F)(F)c1nnc2ccc(N3CCN(c4ccccc4)CC3)nn12 19.6%
Cc1nc2c(OCc3ccc(Cl)cc3Cl)cccn2c1N(C)CC1CC1 -14%
O[C@H]1C[C@H](c2ccc(Cl)cc2)N(Cc2cccs2)C[C@@H]1n1cc(C2CC2)nn1 -12.7%
CC(C)Oc1cc(F)ccc1-c1cc(C(=O)Nc2cccc(Cl)c2)[nH]n1 -9.5%
Cc1cccc(C(=O)NC2CCN(CC(=O)Nc3cccc(Cl)c3)CC2)c1 -0.446%
COC(=O)c1ccc(COc2ccc(/C=N/NC(=O)C(=O)Nc3ccc(OC)cc3)cc2OC)o1 4.89%
COc1cccc(CNc2nc(NCc3ccccc3OC)nc3ccsc23)c1 -2.52%
CCN(CC)C(=O)C1=C(C)N(Cc2ccc(C(C)(C)C)cc2)C(=O)C(CC(=O)NCc2cccc3ccccc23)C1 (stereo not drawn) -1.52%
COC(=O)c1ccc(NCC(=O)c2ccccc2)cc1 3.71%
COc1ccc(CC(NC(C)=O)C(=O)NC2CCN(C(=O)C3CC3)CC2)cc1OC (stereo not drawn) -0.652%
CN(C)CCNC(=O)c1ccc(-c2cn3c(-c4ccc(Oc5ccccc5)cc4)cnc3cn2)cc1 1.97%
O=C(NCc1cccnc1)Nc1ccccc1F 20.3%
CC1(Cc2cccc(C#N)c2)C(=O)Nc2ccc(-c3cccc(C(F)(F)F)c3)cc21 (stereo not drawn) -26.8%
COc1cncc(-c2cnc3sc(NCCc4ccccn4)nn23)c1 -4.71%
Cc1cc(Cl)ccc1-c1nc(NCCN(C)C)nc2ccsc12 -1.21%
CC1CCN(c2ccc3c(c2)S(=O)(=O)c2cc(C(=O)O)ccc2C3=O)CC1 -0.214%
C=C1C(=O)[C@]23C[C@H]1CCC2[C@@]1(C)C(C[C@@H]3O)[C@](C)(C(=O)O)CC[C@@H]1O (stereo partly drawn) 12.6%
CC(C)N=C1CCCC1C(=S)SSC(=S)C1CCCC1=NC(C)C (stereo not drawn) 0.152%
COc1ccc(CC(N)c2csc(NC(=O)Nc3ccc(C(C)C)cc3)n2)cc1 (stereo not drawn) -7.74%
CCOC(=O)C1=CCC(c2ccc(F)cc2)N(S(=O)(=O)c2ccc(C)cc2)C1 (stereo not drawn) 24.4%
COc1cccc(-c2cnc(OC(C)(C)C)nc2OC(C)(C)C)c1 -0.006%
CCN(CC)CCn1c2ccc(Cl)cc2c2nc(C)sc21 16.1%
COCC(=O)Nc1c(I)c(C(=O)NCC(O)CO)c(I)c(C(=O)N(C)CC(O)CO)c1I (stereo not drawn) -1.59%
O=C(c1ccc(CS(=O)Cc2ccccc2Cl)o1)N1CCN(c2ccccc2)CC1 (stereo not drawn) 2.07%
COc1ccc(OC)c(NC(=O)C2(C)CCN2C(=O)Cc2ccccc2)c1 (stereo not drawn) 2.75%
O=C(c1ccco1)N1CCN(CCOc2ccccc2)CC1 3.05%
O=C1OCC2=C1C(c1ccc(Cl)cc1)c1cc3c(cc1O2)OCO3 (stereo not drawn) -11.3%
Cn1c(NC(=O)c2ccccc2)nc2ccccc21 -0.44%
COC(=O)NNC1=CC(=O)CC(C)(C)C1 7.17%
O=C(O)c1ccccc1-c1ccccc1C(=O)Nc1nccs1 13.1%
CSCCC(c1nnnn1Cc1ccccc1)N1CCN(C/C=C/c2ccccc2)CC1 (stereo not drawn) -1.75%
CC(CN1CCOCC1)OC(=O)c1ccc(Cl)cc1Cl (stereo not drawn) 4.38%
COc1ccc(C2=NN(C(=O)c3cccnc3)C(c3ccccc3)C2)cc1 (stereo not drawn) -3.05%
COc1ccc(-c2cc(-c3ccc(N)cc3)nc(N)c2C#N)cc1OC -0.12%
COc1ccc(-c2ccc(C(=O)NC(C)C)c3occc23)c(C)c1 -26.1%
Cc1ccc(C(NC(=O)C2CCN(CCOc3ccc(Cl)cc3Cl)CC2)c2ccccn2)cc1 (stereo not drawn) 4.63%
Cc1ccc(-c2cnc(C(O)c3cc(Cl)cc(Cl)c3)[nH]2)cc1 (stereo not drawn) -6.84%
CC(=O)c1ccc(Nc2nc(C(N)c3ccccc3)cs2)cc1 (stereo not drawn) -5.96%
Cc1ccccc1C1=NC(C(F)(F)F)(C(F)(F)F)c2c(n(-c3ccc(F)cc3)c(=O)[nH]c2=O)N1 -7.19%
COc1cccc(OCCOc2cccc(/C=N/n3cnnc3)c2)c1 11.7%
CC(=O)NC1CCN(CC(=O)Nc2nccs2)CC1 4.49%
O=C(NCc1cccc(Cl)c1)C1CCC(=O)N(C2CC2)C1 (stereo not drawn) -0.951%
NCCCNC(=S)NCCCN(Cc1ccc(Cl)cc1)c1ccc(Br)cn1 -10.7%
CCN(CC)CCN(C(=O)c1ccc2c(c1)CCCC2)c1nc2c(OC)cccc2s1 -7.26%
CCc1nc2ccc(C(=O)Nc3cc(-c4ccccc4)ccc3OC)cn2c1N(CC)CC(=O)N(C)C -11.6%
CCOC(=O)C1CCCN(C(=O)c2ccc(C)c(F)c2)CC1 (stereo not drawn) -7.05%
OC(c1cc(Cl)cc(Cl)c1)c1ncc(-c2ccccc2C(F)(F)F)[nH]1 (stereo not drawn) 7.62%
CC(C)N(C(=O)[C@H]1C[C@H](CC(=O)NCCC2=CCCCC2)C(=O)N2CCc3c([nH]c4cc(CCC(=O)N(C)C)ccc34)[C@]12C)C(C)C 0.666%
Oc1cccc2cc(-c3ccncc3)cnc12 11.1%
Cn1c(/C(C#N)=C2/CCCCCN2)nc2ccccc21 5.07%
CCN(CC)S(=O)(=O)c1ccc2c3c(cccc13)C(=O)S2 -0.161%
C[C@@H]1CCCCO[C@H](CN(C)Cc2ccccc2)[C@@H](C)CN([C@H](C)CO)C(=O)c2cc(NS(=O)(=O)c3ccc(Cl)cc3)ccc2O1 8.14%
CCCOc1ccc(F)cc1-c1cc(C(=O)NCc2ccc(F)cc2)[nH]n1 14.3%

inhibition, active:
Cc1ccc(CNC(=O)c2cccc3c2C(=O)c2ccc(N4CCC(C)CC4)cc2S3(=O)=O)cc1 111%
CCN(CC)CCCC(C)n1c2nc(=O)[nH]c(=O)c-2nc2cc(Cl)ccc21 (stereo not drawn) 128%
COC(=O)c1cc(S(=O)(=O)N2CCN(c3cc(C)ccc3C)CC2)c[nH]1 51.4%
C=C(C)C(=O)O[C@H]1C/C(C)=C\C(=O)/C=C(\C)[C@H](O)[C@@H]2OC(=O)C(=C)[C@@H]21 136%
COc1cc(NC(=O)c2ccc(-c3csc(C)n3)cc2)c(OC)cc1Cl 64%
CC(=O)NC(Cc1c[nH]c2ccccc12)C(=O)NCCc1ccccc1 (stereo not drawn) 50.4%
CCc1ccc(OCC(=O)NCC(c2ccc(Cl)cc2)N2CCCCC2)cc1 (stereo not drawn) 58.2%
Cc1ccc(C)c(S(=O)(=O)Nc2cccc(-n3cnnn3)c2)c1 69.3%
NS(=O)(=O)c1ccc(-c2ccc(/C=C3\SC(=O)NC3=O)o2)cc1 55.8%
CC[C@@H]1Cc2cc(O)ccc2C2=C1c1ccc(O)cc1C[C@H]2CC 85.1%
CCOC(=O)c1nc(Nc2ccc(C(=O)OC)cc2)c2ccccc2n1 99.4%
O=C(COC(=O)/C=C/c1ccc(Br)o1)Nc1cccc(S(=O)(=O)N2CCOCC2)c1 72.1%
COc1ccc(CC(NC(C)=O)C(=O)N2CCN(C(=O)Nc3cccc(Cl)c3)CC2)cc1OC (stereo not drawn) 50.1%
COC(=O)c1ccc(NCc2cc(O)ccc2O)cc1 101%
N#C/C(=C1\CCCN1)c1nc(-c2ccccc2)cs1 61.4%
CC(=NNC(=O)c1ccc2nc[nH]c2c1)c1ccc(Br)cc1 63.5%
CC1CCN(CC(=O)Nc2nccs2)CC1 50.9%
COc1ccc(C2CC(c3ccccc3)=NN2C(=O)c2ccc(Cl)c([N+](=O)[O-])c2)cc1 (stereo not drawn) 89.1%

Reference: PubChem BioAssay AID602346 (Broad Institute, 2012)
